# Dicer inh – inhibitors of human Dicer processing of pre-microRNA; Q9UPY3; cat-ELCCA pre-miR-21 Dicer processing, chemiluminescence; hits give high values; z-score at 25 µM; 47,000 compounds, 6% hits; in the data active = z-score above about 3, passing the limit was not always enough;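 also: plate controls were vehicle for no effect and no enzyme for full effect; higher signal means more uncleaved substrate so more Dicer inhibition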
# * = called active by the depositor. This excerpt belongs to a sample that is enriched for hits.
SMILES,Dicer inh
CCCOCCOC(=O)C1=C(C)NC2=C(C(=O)CC(C)(C)C2)C1c1ccsc1 (centres undefined),5.1*
Cc1nn2c(C(F)(F)F)cc(-c3ccc(Cl)cc3)nc2c1Cl,-1.3
CCOc1cccc(C(c2c[nH]c3ccccc23)c2c[nH]c3ccccc23)c1O,6.4*
COC(=O)C1=C(C)N(c2ccc(F)cc2)CC1=O,3.2*
Cc1cc(C(F)(F)F)cc(NNC(=O)Nc2ccc(Cl)cc2Cl)n1,-0.85
CCCNc1nc2c(c(=O)[nH]c(=O)n2C)n1CCO,1.1
C=CCNc1nc2c(c(=O)[nH]c(=O)n2C)n1CC,3.2*
Cc1ccc2nc(S/C=C/C(=O)c3ccc(Cl)cc3)[nH]c2c1,1.4
COc1ccc(C2SCC(=O)N2CCCN(C)C)cc1OC (centres undefined),1.1
Cc1cc(Oc2cc(Cl)cc(Cl)c2)nc(-c2ccccn2)n1,0.3
Nc1nc(Nc2ccccc2)n(-c2ccccc2)c(=O)n1,-2.9
CSc1nc(N/C=C(\C#N)S(=O)(=O)c2ccccc2Cl)nc(N(C)C)n1,0.04
CC(c1ccccc1)N1COc2c(cc(Cl)c3cccnc23)C1 (centres undefined),1.1
COC(=O)c1sc(S(=O)(=O)Nc2ccc(F)cc2)cc1Cl,0.28
O=C(O)c1cc([N+](=O)[O-])ccc1Sc1ccc([N+](=O)[O-])cc1C(=O)O,-0.05
CCCCC(Nc1ncnc2ccc(Br)cc12)C(=O)O (centres undefined),3.9*
CCC(=O)Nc1sc2c(c1C(=O)Nc1ccccc1Cl)CCC2,4.2*
COc1ccc(C(=O)C[n+]2cc(-c3ccc(OC)cc3)n3c2CCCCC3)cc1,-1.4
N/C(CS(=O)(=O)c1cccs1)=N\OC(=O)Nc1ccc(Cl)cc1,2.2
CCNc1nc(SCC(=O)NC(=O)NCc2ccccc2)nc2sc3c(c12)CCN(C)C3,0.17
O=C(O)C1Cc2c([nH]c3ccccc23)C(c2ccc(Br)cc2)N1 (centres undefined),-0.88
c1ccc(C2Cn3nnnc3-c3ccccc3O2)cc1 (centres undefined),0
Fc1cccc(CN2CCN(C3CCCC3)CC2)c1,3.8*
COc1cccc(C(=O)Nc2nc(SCc3ccc(Cl)cc3)n[nH]2)c1,-0.48
COC(=O)c1sccc1Oc1ccc(C(F)(F)F)cc1NC(=O)NS(=O)(=O)c1ccc(C)cc1,-0.3
SMILES,Dicer inh
C(=N\Nc1nc(-c2ccccc2)cs1)/c1ccccc1,-1.2
Cc1ccc2cc3c(nc2c1)N(c1ccccc1)CC3,-2.5
CC1(C)Cc2c(c(N3CCOCC3)nc3sc4c(N5CCCC5)ncnc4c23)CO1,-0.76
O=c1sc(-c2ccccc2)ncc1-c1ccccc1,-0.08
COC(=O)C(CC(C)C)NS(=O)(=O)c1ccc(-c2nnc(SC)n2C)s1 (centres undefined),0.57
O=C(O)CCc1nc2ccccc2n1CCC(=O)O,-0.27
C=CCC(C#Cc1ccccc1)N1CCCC1 (centres undefined),0.73
CCOC(=O)c1sc(=S)n(-c2ccc(OC)cc2)c1N,2.2
CCC(C)NC(=O)CN1C(=O)NC2NC(=O)NC21 (centres undefined),4.5*
Cc1c(CNC(=O)c2cc3n(n2)C(C(F)(F)F)CC(c2ccc4c(c2)OCO4)N3)cnn1C (centres undefined),-1.9
Cn1c2c(c(=O)[nH]c1=O)C(c1ccsc1)C1=C(N2)c2ccccc2C1=O (centres undefined),-2.9
COc1ccc(C2N(S(=O)(=O)c3ccc(C)cc3)CCN2S(=O)(=O)c2ccc(C)cc2)cc1,3.7*
Cc1cc(C2C(=O)c3ccccc3C2=O)nc2ccccc12,0.53
COc1ccc(/C=C2/C(=O)Nc3ccccc32)cc1,-0.18
COC(=O)c1sc2ccccc2c1Cl,-0.81
Cn1cnnc1SCC(=O)N1c2ccccc2CCc2ccccc21,0.92
CCOC(=O)c1c(C)c(C#N)c(NC(=O)C(C)(C)C)n1-c1ccccc1,-1.1
O=C(Nc1nnc(Sc2ccnc3cc(Cl)ccc23)s1)c1cccnc1Oc1ccccc1,0.44
Cc1ccc(N2C(=O)C3C4C=CC(CC4)C3C2=O)c(Br)c1 (centres undefined),1.3
COc1ccc(OC)c(C2C(C#N)=C3N=C(N)c4ccccc4N3C3=C2C(=O)CC(C)(C)C3)c1 (centres undefined),4.8*
O=C1CC(c2coc3ccccc3c2=O)Sc2ccccc2N1 (centres undefined),-0.27
O=C(/C=C/c1ccccc1)NC(=S)Nc1cc(C(F)(F)F)cc(C(F)(F)F)c1,-0.04
Nc1ccc(Cl)c(-c2nc3cc(Cl)ccc3o2)c1,1.8
Cc1cc(NCc2ccc(Cl)cc2)no1,1.8
CCOc1ccc(N2CCCn3c2nc2c3c(=O)n(CC(=O)O)c(=O)n2C)cc1,0.38
SMILES,Dicer inh
CCCOCCOC(=O)C1=C(C)NC2=C(C(=O)CCC2)C1c1ccc(F)c(F)c1 (centres undefined),2
CCc1ccc(C2c3c(oc4cc(C)c(C)cc4c3=O)C(=O)N2CCCN2CCOCC2)cc1 (centres undefined),1.6
Cc1c(O)nc(SCC(=O)N2CCc3ccccc32)n(-c2ccccc2)c1=O,0.01
CCOc1nnc(OCC)c2ccccc12,-0.62
Cc1ccc(S(=O)(=O)NC(=O)N(C)CCc2ccccn2)cc1,0.38
COc1ccc(C2Nc3ccccc3C(=O)N2Cc2ccccc2)cc1Cn1cc([N+](=O)[O-])cn1 (centres undefined),1.1

# Screens deposited in PubChem BioAssay by Center for Chemical Genomics, University of Michigan.
